This note sets out measurements from PubChem BioAssay AID488847 (NMMLSC, 2010).

In all, about 330,000 compounds went through this assay and about 1,900 (0.58%) were called active. The sample holds actives, similar compounds and a random draw of the others, so the mix is not that of the screen.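 The calls were made as follows: active = inhibition of aptamer binding above 40%, roughly 3 SD of noise, on plates passing a quality check; inactive = the rest.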

Sequence of Beta-adrenergic receptor kinase 1 (Homo sapiens) (P25098 whole entry, looked up): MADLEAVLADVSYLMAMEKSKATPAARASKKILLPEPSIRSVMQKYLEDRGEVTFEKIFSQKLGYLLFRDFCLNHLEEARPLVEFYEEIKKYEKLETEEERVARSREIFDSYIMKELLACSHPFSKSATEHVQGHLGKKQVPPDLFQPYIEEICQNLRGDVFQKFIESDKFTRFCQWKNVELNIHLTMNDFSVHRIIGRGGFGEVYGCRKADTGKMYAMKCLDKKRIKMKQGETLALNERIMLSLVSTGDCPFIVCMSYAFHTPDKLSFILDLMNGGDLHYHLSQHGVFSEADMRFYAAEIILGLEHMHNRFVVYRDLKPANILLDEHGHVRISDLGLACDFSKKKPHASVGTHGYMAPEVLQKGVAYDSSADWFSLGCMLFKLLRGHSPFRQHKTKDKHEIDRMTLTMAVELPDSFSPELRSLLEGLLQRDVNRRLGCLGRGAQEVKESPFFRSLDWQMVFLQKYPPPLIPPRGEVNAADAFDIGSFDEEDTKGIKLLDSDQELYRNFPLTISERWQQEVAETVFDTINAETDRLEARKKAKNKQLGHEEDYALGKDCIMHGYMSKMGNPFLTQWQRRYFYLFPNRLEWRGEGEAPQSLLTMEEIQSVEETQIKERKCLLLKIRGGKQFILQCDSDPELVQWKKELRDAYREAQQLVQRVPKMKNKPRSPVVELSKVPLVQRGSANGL

This assay concerns the target Beta-adrenergic receptor kinase 1 (Homo sapiens) (UniProt P25098). Put plainly: compounds blocking aptamer binding on GRK2 – biochemical, human GRK2, bead flow cytometry, HTS, primary screen (AID 488847).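 Also: median bead fluorescence of bound FAM aptamer so fluorescent compounds give negative values.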 The settings on record: FAM-aptamer displacement from GRK2, at 10 µM, hits give high values. Background: In flow cytometry, cells or beads pass a laser one at a time.
Regarding `Cc1ccc(OCC(=O)Oc2ccccc2[N+](=O)[O-])cc1`, the inhibition of aptamer binding was 1% (inactive).

As for `CCCCn1c(N)c(N(CCC(C)C)C(=O)c2ccc([N+](=O)[O-])o2)c(=O)[nH]c1=O`, the inhibition of aptamer binding was 55% (active).

Turning to `Cc1cc(C)cc(N(CC(=O)N2CC=C(c3ccccc3)CC2)S(=O)(=O)c2c(C)noc2C)c1`, the inhibition of aptamer binding was 0% (inactive).

On to `Cc1nn(Cc2ccc(F)cc2)c(C)c1NC(=O)c1noc2c1CCc1ccccc1-2`, for which the inhibition of aptamer binding is 73% (active).

Take `O=C(Cc1ccc(Br)cc1)NCCc1ccccc1`: the inhibition of aptamer binding was 1% (inactive).

On to `CCCc1nc2ccccc2c(=O)n1NC(=O)c1c(O)c2ccccc2[nH]c1=O`, for which the inhibition of aptamer binding was 92% (active).

On to `CC(=O)c1c(C)[nH]c(C(=O)N2CCN(S(=O)(=O)c3ccc(F)c(F)c3)CC2)c1C`, for which the inhibition of aptamer binding was 1% (inactive).

With `Cc1nn(C)c(Cl)c1CN1CCC(n2nccc2NC(=O)C2CCCC2)CC1`, the inhibition of aptamer binding was 4% (inactive).

As for `O=C(NC(=O)c1cc(OCC(F)(F)F)ccc1OCC(F)(F)F)Nc1ccccc1`, the inhibition of aptamer binding was 98% (active).

In the case of `CCOC(=O)c1sc2nc(CSCC(=O)OCc3ccc(C(=O)OC)o3)[nH]c(=O)c2c1C`, the inhibition of aptamer binding is 2% (inactive).

For `CCOC(=O)c1sc2nc(CSc3ccccc3)[nH]c(=O)c2c1C`, the inhibition of aptamer binding was 75% (active).

On to `CO/N=C(/CS(=O)(=O)c1ccc(Br)cc1)c1ccc(OC)cc1`, for which the inhibition of aptamer binding is 2% (inactive).

Turning to `CC(C)(C)NC(=O)/C(=C/c1cccnc1)NC(=O)c1ccco1`, the inhibition of aptamer binding was 4% (inactive).

`COC(=O)c1ccc(S(=O)(=O)NCc2ccccc2)n1C`: the inhibition of aptamer binding was 2% (inactive).

As for `CCc1cc2c(=O)c(-c3nc4ccccc4n3C)c(CCCC(=O)O)oc2cc1OC(=O)C(C)(C)C`, the inhibition of aptamer binding is 1% (inactive).

Regarding `CN(Cc1ccccc1)C(=O)c1cccc(C(=O)N(C)Cc2ccccc2)c1`, the inhibition of aptamer binding was 49% (active).

Turning to `CCn1nc(NC(=O)c2ccco2)c2cc3ccc(C)cc3nc21`, the inhibition of aptamer binding is 0% (inactive).

As for `C=CCOc1ccc(/C=C/C(=O)OC(C)C(=O)Nc2ccc(NC(C)=O)cc2)cc1` (stereo not given), the inhibition of aptamer binding was 1% (inactive).

With `COC(=O)N/N=C/c1ccc(/C=N/NC(=O)OC)cc1`, the inhibition of aptamer binding is 87% (active).

Regarding `Cc1cccc(NC(=S)NCc2ccc3[nH]c4c(c3c2)CCCC4)c1`, the inhibition of aptamer binding was 0% (inactive).

Take `CC1c2nc3ccccc3n2C(CC(=O)NCCCN2CCOCC2)C(=O)N1Cc1ccccc1` (stereo not given): the inhibition of aptamer binding was 0% (inactive).

Turning to `CCN1/C(=C/c2ccc3ccc(C)cc3[n+]2CC)Sc2ccccc21`, the inhibition of aptamer binding was 94% (active).

Regarding `CC1CCN(CC(=O)Nc2nccs2)CC1`, the inhibition of aptamer binding is 1% (inactive).

As for `O=C(c1noc2c1CCCC2)N1CCc2ccccc2C1`, the inhibition of aptamer binding was 0% (inactive).

As to `COCCn1c(N)c(N(Cc2ccccc2)C(=O)C2CCCCC2)c(=O)[nH]c1=O`, the inhibition of aptamer binding was 0% (inactive).

For `CCOc1ccc(S(=O)(=O)Nc2cccc(C(=O)NCC3(N4CCCCC4)CCCCC3)c2)cc1`, the inhibition of aptamer binding was 0% (inactive).

`COc1ccccc1NC(=O)C1CCN(C(=O)c2ccc(C(C)(C)C)cc2)CC1`: the inhibition of aptamer binding is 0% (inactive).

In the case of `CCNS(=O)(=O)c1ccc(CCC(=O)N2CCN(c3cc(Cl)ccc3C)CC2)cc1`, the inhibition of aptamer binding was 0% (inactive).

In the case of `CCC(=O)Nc1ccccc1C(=O)N1CCN(Cc2ccccc2)CC1`, the inhibition of aptamer binding was 2% (inactive).

With `Cc1ccc(CNC(=O)c2cc(-c3ccccc3C)n(CC3CC(c4cccc([N+](=O)[O-])c4)=NO3)n2)cc1` (stereo not given), the inhibition of aptamer binding is 0% (inactive).

As for `Cc1ccc(-c2nn(-c3ccccc3)cc2/C=C2\SC(=S)N(CCCCCC(=O)O)C2=O)o1`, the inhibition of aptamer binding is 48% (active).

Regarding `Cc1cccc(OCC(O)CN2CCN(S(=O)(=O)c3ccc(C)cc3C)CC2)c1` (stereo not given), the inhibition of aptamer binding is 1% (inactive).

On to `Cc1ccc(-c2cc(C(=O)NC3CCN(Cc4ccccc4)CC3)c3ccccc3n2)cc1`, for which the inhibition of aptamer binding is 0% (inactive).

Consider `CC1CCCCC1NC(=O)CN1CCC(O)(c2ccc3c(c2)OCO3)CC1` (stereo not given), for which the inhibition of aptamer binding is 1% (inactive).

For `C=CCNC(=O)CC12CC3CC(C1)CC(CC(=O)NCC=C)(C3)C2`, the inhibition of aptamer binding is 1% (inactive).

Take `O=C(N1CCCC1)C12CC3CC(C1)CC(C(=O)N1CCCC1)(C3)C2`: the inhibition of aptamer binding is 3% (inactive).

In the case of `COc1ccc(Nc2nc(-c3cccnc3)nc3ccccc23)cn1`, the inhibition of aptamer binding was 60% (active).

As for `CC1CCC(NC(=O)c2ccc(N3CCCC3=O)cc2)CC1` (stereo not given), the inhibition of aptamer binding was 0% (inactive).

As to `COc1cccc2c1OCC(C(=O)NCc1ccc(Cl)cc1Cl)=C2`, the inhibition of aptamer binding was 0% (inactive).

On to `O=C(NC1C2CC3CC(C2)CC1C3)c1ccc(N2CCNCC2)c([N+](=O)[O-])c1` (stereo not given), for which the inhibition of aptamer binding is 98% (active).

Regarding `O=C(O)c1ccc2c(c1)C(=O)N(c1ccc(/C=C/C(=O)c3ccccc3)cc1)C2=O`, the inhibition of aptamer binding was 46% (active).

For the compound `Cc1ccc(Sc2cc(C(=O)c3ccccc3C(=O)O)ccc2[N+](=O)[O-])cc1`, the inhibition of aptamer binding is 0% (inactive).

With `COCCn1c(N)c(NCc2ccccc2)c(=O)[nH]c1=O`, the inhibition of aptamer binding is 47% (active).

As for `Cc1csc(=O)n1CC(=O)OCC(=O)N(CC(C)C)c1c(N)n(Cc2ccccc2)c(=O)[nH]c1=O`, the inhibition of aptamer binding was 98% (active).

`Cc1nc(S(=O)(=O)c2ccc(Br)cc2)nc2c1CCC2`: the inhibition of aptamer binding was 5% (inactive).

For `CCC1Oc2ccccc2N(CC(=O)NCCCN2CCN(CC)CC2)C1=O` (stereo not given), the inhibition of aptamer binding was 0% (inactive).

For `O=S(=O)(Nc1cccc(-c2ccc(N3CCOCC3)nn2)c1)c1ccc(Cl)c(Cl)c1`, the inhibition of aptamer binding was 0% (inactive).

For the compound `O=C(NCc1cccc(Cl)c1)C1CCN(c2nnc(N3CCCC3=O)s2)CC1`, the inhibition of aptamer binding is 0% (inactive).

Take `CCOC(=O)C1CCCN(CCSc2ccc(C)cc2)C1` (stereo not given): the inhibition of aptamer binding is 0% (inactive).

As for `COc1ccc(CN2C3CCCC2CC(NC(=O)c2cccc(F)c2)C3)cc1` (stereo not given), the inhibition of aptamer binding is 0% (inactive).

Consider `CCC(=C/c1sc2ccc3ccccc3c2[n+]1C)/C=C1\Sc2ccc3ccccc3c2N1C`, for which the inhibition of aptamer binding was 100% (active).

As for `O=C(NCc1ccccc1)[C@H]1C[C@@H]1[C@H](NP(=O)(c1ccccc1)c1ccccc1)c1ccccc1`, the inhibition of aptamer binding was 0% (inactive).

For the compound `O=C(N/N=C/c1cccc(Br)c1)c1ccc(N2CCCC2=O)cc1`, the inhibition of aptamer binding was 0% (inactive).

Regarding `CCCc1noc2c1/C(=N\O)CCC2`, the inhibition of aptamer binding is 0% (inactive).

With `N#Cc1c(-c2ccccc2)nc(SCc2ccc([N+](=O)[O-])cc2)[nH]c1=O`, the inhibition of aptamer binding is 5% (inactive).

For the compound `O=[N+]([O-])c1cccc2ncccc12`, the inhibition of aptamer binding was 4% (inactive).

In the case of `Brc1ccc(-c2nnc(-c3ccccc3)o2)o1`, the inhibition of aptamer binding is 5% (inactive).

As to `Cc1ccc(C(=O)N/C(=C/c2cccnc2)C(=O)O)cc1`, the inhibition of aptamer binding was 0% (inactive).

On to `COc1ccc2oc(C(=O)N(CC(C)C)C3CCS(=O)(=O)C3)c(C)c2c1` (stereo not given), for which the inhibition of aptamer binding is 0% (inactive).

`COc1ccc(CCNC(=O)c2ccc(CS(=O)(=O)c3ccc(Br)cc3)o2)cc1OC`: the inhibition of aptamer binding is 1% (inactive).

Turning to `CCCCc1nc2ccccc2c(=O)n1NC(=O)c1c(O)c2cccc3c2n(c1=O)CC3`, the inhibition of aptamer binding is 0% (inactive).

Consider `O=S(=O)(c1ccc(OCC(O)CN2CCN(c3ccccc3Cl)CC2)cc1)N1CCOCC1` (stereo not given), for which the inhibition of aptamer binding is 0% (inactive).

In the case of `CCN1C(=O)/C(=C\N2CCN(c3cccc(Cl)c3)CC2)SC1=S`, the inhibition of aptamer binding was 3% (inactive).

On to `CC(Sc1nnc(-c2ccccc2F)n1C1CC1)C(N)=O` (stereo not given), for which the inhibition of aptamer binding is 0% (inactive).

Regarding `O=C(c1ccc(F)cc1)N1CCCC(C(=O)N2CCCCC2)C1` (stereo not given), the inhibition of aptamer binding is 1% (inactive).

As to `COc1ccccc1NC(=O)CSc1nc2sc3c(c2c(=O)n1-c1ccccc1)CCN(C)C3`, the inhibition of aptamer binding was 56% (active).

As to `O=C1[C@@H]2C(c3cccnc3)=NO[C@@H]2C(=O)N1c1ccc(Cl)cc1Cl`, the inhibition of aptamer binding is 4% (inactive).

As to `Cc1ccc(NC(=O)COC(=O)CNC(=O)c2ccc(Cl)cc2Cl)cc1S(=O)(=O)N1CCOCC1`, the inhibition of aptamer binding was 2% (inactive).

With `CC(C)c1ccc(Nc2nnc(SCC(=O)c3nnc(-c4ccccc4)o3)s2)cc1`, the inhibition of aptamer binding was 0% (inactive).

Take `Cc1ccccc1-n1cc(CNC(=O)CC2C(=O)NCCN2C/C=C/c2ccccc2)cn1` (stereo not given): the inhibition of aptamer binding is 0% (inactive).

Turning to `O=C(CNC(=O)COc1ccccc1)NCCc1ccccn1`, the inhibition of aptamer binding was 0% (inactive).

Take `COc1cccc(CN(C)CC(=O)Nc2sc3c(c2C#N)CCC3)c1`: the inhibition of aptamer binding was 94% (active).

As for `O=C(CNC(c1ccccc1)c1ccccc1)Nc1ccc(F)cc1`, the inhibition of aptamer binding is 1% (inactive).

For the compound `CC(CC(=O)Nc1ccccc1)n1ccnc1` (stereo not given), the inhibition of aptamer binding is 1% (inactive).

As for `CN(CC(=O)N1CCN(c2ccccc2)CC1)S(=O)(=O)c1cccs1`, the inhibition of aptamer binding was 0% (inactive).

With `COc1ccc(NC(=O)CCS(=O)(=O)c2cc3c(cc2Cl)NC(=O)CO3)cc1OC`, the inhibition of aptamer binding is 0% (inactive).

For the compound `CN=C(Nc1cccc(S(=O)(=O)N2CCOCC2)c1)c1ccccc1`, the inhibition of aptamer binding is 79% (active).

As for `CN(CCc1ccccn1)S(=O)(=O)c1ccc2c3c(cccc13)C(=O)N2`, the inhibition of aptamer binding was 0% (inactive).

In the case of `O=C(OCC1O[C@@H](OC(=O)c2cc(O)c(O)c(O)c2)[C@@H](OC(=O)c2cc(O)c(O)c(O)c2)[C@@H](OC(=O)c2cc(O)c(O)c(O)c2)[C@@H]1OC(=O)c1cc(O)c(O)c(O)c1)c1cc(O)c(O)c(O)c1` (stereo not given in full), the inhibition of aptamer binding was 1% (inactive).

Take `COc1ccccc1N(C)S(=O)(=O)c1ccc(Cl)c(C(=O)Nc2ccncc2)c1`: the inhibition of aptamer binding is 0% (inactive).

In the case of `CCc1cccc(CC)c1NC(=S)NCc1ccc2[nH]c(C)cc2c1`, the inhibition of aptamer binding is 0% (inactive).

Regarding `CC(=O)Oc1ccccc1C(=O)Nc1ncc([N+](=O)[O-])s1`, the inhibition of aptamer binding is 5% (inactive).

As to `O=C(NCC12CC3CC(C1)CC(CNC(=O)N1CCCC1)(C3)C2)N1CCCC1`, the inhibition of aptamer binding was 54% (active).

Consider `COc1cc(C(=O)Nn2c(CC(C)C)nc3ccccc3c2=O)cc(OC)c1OC`, for which the inhibition of aptamer binding is 0% (inactive).

Take `O=C(Nc1ccccc1-c1nc2ccccc2[nH]c1=O)c1cccs1`: the inhibition of aptamer binding is 1% (inactive).

In the case of `O=C(CNC(=O)c1n[nH]c2ccccc12)Nc1cc(Cl)ccc1Cl`, the inhibition of aptamer binding is 0% (inactive).

As to `Cc1ccc(S(=O)(=O)CCC(=O)OCC(=O)NCCc2ccc(S(N)(=O)=O)cc2)cc1`, the inhibition of aptamer binding was 0% (inactive).

In the case of `O=C(OCc1nnc(-c2ccccc2)o1)c1cc(=O)[nH]c2ccccc12`, the inhibition of aptamer binding is 3% (inactive).

In the case of `O=C(ON=C1CCN(S(=O)(=O)c2ccccc2)CC1)c1ccc(Cl)cc1`, the inhibition of aptamer binding was 1% (inactive).

With `O=C(O)/C(=C/c1cccnc1)NC(=O)c1ccccc1`, the inhibition of aptamer binding is 53% (active).

For `Cc1nnc(NC(=O)CCC(=O)N2CCC(C)CC2)s1`, the inhibition of aptamer binding was 2% (inactive).

`O=C(COC(=O)CSc1ccccc1)Nc1ccc(F)cc1F`: the inhibition of aptamer binding was 3% (inactive).

In the case of `CN(C)CC(C)(C)CNC(=O)c1cc(Br)cc(Br)c1O`, the inhibition of aptamer binding is 6% (inactive).

For the compound `CC(C)(C)NC(=O)Cn1nnc(-c2ccccc2Cl)n1`, the inhibition of aptamer binding was 2% (inactive).

As to `Cc1ccccc1CSc1nnc(-c2ccccc2)c(=O)[nH]1`, the inhibition of aptamer binding was 3% (inactive).
